Our source for the Potency values is ChEMBL document CHEMBL1201862, “PubChem BioAssay data set” (2004).

Hit rate of the full screen: of about 350,000 compounds, about 700 (0.2%) were called active. The calls are words filed in the database; no cut-off is given here. Many of the other results were omitted from the sample, so actives are more common in it than they were.

The target of this test is RecQ-like DNA helicase BLM (Homo sapiens) (UniProt P54132). The experiment in a line: qHTS Assay for Inhibitors of Bloom's syndrome helicase (BLM). The format is functional.
RecQ-like DNA helicase BLM (Homo sapiens), sequence (P54132 whole entry): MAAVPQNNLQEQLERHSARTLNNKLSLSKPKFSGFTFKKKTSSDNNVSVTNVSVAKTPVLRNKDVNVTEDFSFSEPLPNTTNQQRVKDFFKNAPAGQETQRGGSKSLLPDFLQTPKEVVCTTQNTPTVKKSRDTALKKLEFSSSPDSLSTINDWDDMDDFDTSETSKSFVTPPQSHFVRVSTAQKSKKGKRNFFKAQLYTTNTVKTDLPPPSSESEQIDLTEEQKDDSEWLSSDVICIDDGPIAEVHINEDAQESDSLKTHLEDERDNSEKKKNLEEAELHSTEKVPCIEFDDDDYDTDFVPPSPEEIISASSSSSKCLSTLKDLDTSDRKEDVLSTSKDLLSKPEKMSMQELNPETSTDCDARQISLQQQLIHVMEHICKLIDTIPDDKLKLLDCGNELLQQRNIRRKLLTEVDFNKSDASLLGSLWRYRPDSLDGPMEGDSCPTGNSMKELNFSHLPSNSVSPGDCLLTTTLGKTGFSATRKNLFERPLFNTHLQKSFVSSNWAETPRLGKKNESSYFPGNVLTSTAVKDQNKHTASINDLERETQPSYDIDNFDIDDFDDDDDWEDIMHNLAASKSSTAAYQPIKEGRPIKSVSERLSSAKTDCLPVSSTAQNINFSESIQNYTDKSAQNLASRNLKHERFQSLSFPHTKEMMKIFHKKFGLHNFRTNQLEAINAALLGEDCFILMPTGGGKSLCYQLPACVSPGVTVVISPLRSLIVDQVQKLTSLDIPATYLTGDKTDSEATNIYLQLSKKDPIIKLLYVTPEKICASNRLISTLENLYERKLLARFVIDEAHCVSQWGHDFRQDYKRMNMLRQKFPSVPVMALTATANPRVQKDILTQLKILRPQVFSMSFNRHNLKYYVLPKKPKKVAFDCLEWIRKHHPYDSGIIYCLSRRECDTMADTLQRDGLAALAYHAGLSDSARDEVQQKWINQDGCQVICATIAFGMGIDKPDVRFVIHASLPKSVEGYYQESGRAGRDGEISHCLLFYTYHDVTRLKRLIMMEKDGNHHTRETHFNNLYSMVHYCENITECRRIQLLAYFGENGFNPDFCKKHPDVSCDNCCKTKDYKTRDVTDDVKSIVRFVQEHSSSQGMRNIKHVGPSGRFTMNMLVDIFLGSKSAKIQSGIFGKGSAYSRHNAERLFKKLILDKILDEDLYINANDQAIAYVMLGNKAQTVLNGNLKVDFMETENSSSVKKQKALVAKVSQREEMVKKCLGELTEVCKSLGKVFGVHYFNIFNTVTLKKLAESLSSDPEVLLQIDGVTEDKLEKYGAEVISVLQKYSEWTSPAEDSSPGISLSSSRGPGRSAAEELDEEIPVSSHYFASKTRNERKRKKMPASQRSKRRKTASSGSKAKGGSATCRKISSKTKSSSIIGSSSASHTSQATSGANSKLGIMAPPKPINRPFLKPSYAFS
Take `Nc1nc(N)c2nc(CNc3ccc(C(=O)N[C@@H](CCC(=O)O)C(=O)O)cc3)cnc2n1`: the Potency was 20 µM (active).
